Inconclusive results are not listed. A number with no mark means an inactive call. Activity calls are given as the source filed them. Calls come from the whole dose curve; as a rule, active = well fitted activation curve with a large enough effect; inconclusive = small, poorly fitted or top-dose-only effect; inactive = flat fitted curve, though single readings scatter.
Assay: qHTS for Inhibitors of Cell Surface uPA Generation: FP59 Counterscreen for Cherry-picked Compounds; for activity (protection from FP59): 0% is about no effect
Details: FP59 anthrax toxin cytotoxicity counterscreen, cells; series mostly up to 115 µM; activity (protection from FP59): at the top concentration
Potency is the fitted concentration of half-maximal effect.

SMILES | activity (protection from FP59) [%] | Potency
COc1ccc(NC(=O)CCNS(=O)(=O)c2ccccc2F)cc1S(=O)(=O)N1CCOCC1 | -1.16 | –
O=C(Cc1ccccc1)Nc1ccc(NC(=O)c2ccccc2)c(Cl)c1 | -1.32 | –
CN(C)c1cccc(C(=O)N(C)C2CCCN(Cc3ccccc3F)C2)c1 (stereo not given) | – | 52.1 µM (active)
CC(NC(=O)NC1CCCCC1)C(c1cccs1)N1CCN(C)CC1 (stereo not given) | -1.43 | –
N#CCCN(C(=O)COC(=O)c1ccc2c(c1)NC(=O)CS2)c1ccc2c(c1)OCCO2 | -1.28 | –
CCOc1cc(/C=N/Nc2cc(C)nc3ccc(C)cc23)ccc1O | -1.03 | –
Cc1cc(C)n(CCCNC(=O)c2ccc(C)o2)n1 | -1.64 | –
Cc1ccc(C(=O)NC(=S)Nc2ccc3[nH]c(=O)[nH]c3c2)c(C)c1 | -1.44 | –
Cc1ccc(NC(=O)c2ccc(=O)[nH]n2)cc1S(=O)(=O)Nc1ccccc1Cl | -1.47 | –
COC(=O)CNC(=O)COC(=O)/C=C/c1ccccc1[N+](=O)[O-] | -1.46 | –
COc1ccc(CN2CCNC(=O)C2CC(=O)NCC2CCOCC2)cc1C (stereo not given) | -1.4 | –
Cc1noc(C)c1COc1ccc(C(=O)O)cc1 | -1.37 | –
COc1ccc(C(=O)NCCOC(C)C)cc1OC1CCN(C(C)=O)CC1 | -1.24 | –
COc1ccc(C(=O)NNC(=O)Cc2ccc(Cl)cc2)cc1 | -1.18 | –
CN(C)C(=S)Nc1ccc(S(=O)(=O)N2CCCCC2)cc1 | -1.13 | –
O=C(C1CCCCN1S(=O)(=O)c1ccc(F)cc1)N1CCN(c2ccccc2F)CC1 (stereo not given) | -0.0276 | –
C=CCn1c(C)cc(C(=O)COC(=O)/C=C/c2cccc(OC)c2)c1C | -0.999 | –
CC(C)CCN1C(=O)c2ccc(-c3nc4ccccc4c(=O)o3)cc2C1=O | -1.05 | –
O=[N+]([O-])c1ccccc1C=NNC(=S)NN=Cc1ccccc1[N+](=O)[O-] | -0.537 | –
Cc1ccc(C(=O)NNC(=O)CNc2cccc(Cl)c2)cc1 | -1.44 | –
CCN1CCN(C(c2ccccc2)c2nnnn2Cc2ccc3c(c2)OCO3)CC1 (stereo not given) | -1.55 | –
CC(C)c1ccc(SCc2noc(C(=O)NCC3CCCO3)c2C(=O)O)cc1 (stereo not given) | -1.37 | –
CCN(CC)S(=O)(=O)c1ccc(C(=O)Nc2nnc(COC)o2)cc1 | -0.922 | –
COc1cccc(C(=O)Cn2c(NCCCO)nc3ccccc32)c1 | -1.55 | –
NS(=O)(=O)c1ccc(CCNC(=O)c2ccc(Cl)s2)cc1 | -1.27 | –

Source: PubChem BioAssay AID720517 (National Center for Advancing Translational Sciences (NCATS), 2013)
